PubChem BioAssay
Calls of active or inactive are those of the source.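 Rule for the calls, unless noted: active = inhibition of the reporter signal at or above 50%; inactive = inhibition below 50%.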

Legend:
[1] = inhibitors of TNFa-induced NFkB p65 translocation, primary screen, imaging, HUVEC, MLSMR starter and 10KST1 sets (AID 438;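 active = inhibition above 20% together with a positive visual image hit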;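 note: compound added about 3h40 before a 20 min TNFalpha stimulation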;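 for inhibition: signal is the nuclear over cytoplasmic p65 intensity ratio per well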); conditions: HUVEC TNFa-induced p65 nuclear translocation; cell count: measured here: nuclei count (cytotoxicity indicator), at 2.08 µM; inhibition: at 2 µM, stronger effect = higher value, 0% TNFa-plus-vehicle, 100% no-TNFa wells
[2] = inhibitors of mutant huntingtin aggregation, primary screen, imaging, exon1htt(103Q)mCFP cells, high-content imaging (AID 483;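 active = visual image review flags a hit and inhibition of aggregation exceeds 20%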;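 note: compound exposure lasted 3 days before fixation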;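 for nuclei count: percent of the per-plate median nuclei count of sample wells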); conditions: exon1htt(103Q)mCFP cell line, aggregate imaging, at 2 µM; inhibition of aggregation: stronger effect = higher value; nuclei count: measured here: cell count, toxicity
[3] = inhibitors of E-selectin induction by TNFa, primary screen, imaging, HUVEC, immunofluorescence, MLSMR starter and 10KST1 sets (AID 487;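 active = visually confirmed hit in the image check and inhibition above 20%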;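 for inhibition: signal is fraction of cell area covered by stained E-selectin grains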;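 for nuclei count: 100% = median nuclei count of all wells on the same plate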); conditions: HUVEC TNFalpha-induced E-selectin immunofluorescence imaging, at 2 µM; inhibition: stronger effect = higher value; nuclei count: measured here: cell number, toxicity
[4] = biological target: Voltage-gated potassium channel subunit beta-2 (Rattus norvegicus) (UniProt P62483); test: KvBeta enzyme negative modulators, primary screen, biochemical, NADPH fluorescence (AID 622;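 active = fluorescence slope higher than the sample average by over 3 SD, cut at about -0.22 in these data, passing the limit was not always enough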;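 note: slope of raw intensity against log time taken from 70 to 1610 s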); conditions: recombinant KvBeta, 4-cyanobenzaldehyde reduction, at 10 µM, stronger effect = higher value
[5] = biological target: Voltage-gated potassium channel subunit beta-2 (Rattus norvegicus) (UniProt P62483); test: KvBeta positive modulators, primary screen, biochemical, NADPH fluorescence (AID 623;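 active = NADPH fluorescence slope more negative than the mean of all samples by about 3 SD, 99.7% confidence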;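 note: fluorescence intensity change per second fitted from 20 to 320 s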); conditions: Recombinant KvBeta, NADPH fluorescence decrease slope, 10 min; at 10 µM; stronger effect = lower value
[6] = biological target: Alpha-2C adrenergic receptor (Homo sapiens) (UniProt P18825); test: modulators of alpha2C/GIRK thallium flux, primary screen, cell-based, HEK293 alpha2C/GIRK1/2 (AID 624;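 active = fluorescence slope after compound addition differing from the mean of all screened samples at 99.7% confidence, in either direction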;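 note: slope of fluorescence ratio to pre-addition baseline per second over 15 to 24 s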); conditions: thallium flux BTC fluorescence, at 10 µM, actives lie on both sides
[7] = inhibitors of Sendai virus-induced IRF3 signaling, primary screen, TLR/RLR signaling modifier project, cell-based, Sendai virus stimulus, luciferase, 10K MLSCN set (AID 602276;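 active = inhibition at or above 50% at 10 µM; inactive = inhibition below 50%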;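 note: firefly luciferase from ISG56 promoter only with Renilla not read in this screen; 0% = Sendai virus plus DMSO and 100% = medium plus DMSO without virus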); conditions: HEK293 RL24 IRF3 luciferase reporter, at 10 µM, stronger effect = higher value
[8] = inhibitors of poly I:C-induced TLR3 signaling, primary screen, cell-based, poly I:C stimulus, luciferase, 10K MLSCN set (AID 602277); conditions: HEK293-TLR3 RL24 IRF3 luciferase reporter, at 10 µM, stronger effect = higher value

Chain of Alpha-2C adrenergic receptor (Homo sapiens) (P18825 whole entry, looked up): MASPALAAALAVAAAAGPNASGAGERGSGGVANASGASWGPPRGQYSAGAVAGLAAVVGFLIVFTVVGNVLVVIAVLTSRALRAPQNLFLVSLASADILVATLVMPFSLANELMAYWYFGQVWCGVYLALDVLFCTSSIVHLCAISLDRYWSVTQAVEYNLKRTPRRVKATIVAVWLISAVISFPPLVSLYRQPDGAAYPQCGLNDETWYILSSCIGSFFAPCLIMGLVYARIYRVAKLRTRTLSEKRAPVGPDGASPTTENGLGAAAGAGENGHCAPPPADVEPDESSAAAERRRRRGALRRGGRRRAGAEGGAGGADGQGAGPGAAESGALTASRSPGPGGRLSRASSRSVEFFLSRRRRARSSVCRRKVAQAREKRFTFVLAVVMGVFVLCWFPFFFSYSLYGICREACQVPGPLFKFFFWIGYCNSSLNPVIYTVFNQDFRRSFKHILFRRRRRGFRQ
Chain of Voltage-gated potassium channel subunit beta-2 (Rattus norvegicus) (P62483 whole entry, looked up): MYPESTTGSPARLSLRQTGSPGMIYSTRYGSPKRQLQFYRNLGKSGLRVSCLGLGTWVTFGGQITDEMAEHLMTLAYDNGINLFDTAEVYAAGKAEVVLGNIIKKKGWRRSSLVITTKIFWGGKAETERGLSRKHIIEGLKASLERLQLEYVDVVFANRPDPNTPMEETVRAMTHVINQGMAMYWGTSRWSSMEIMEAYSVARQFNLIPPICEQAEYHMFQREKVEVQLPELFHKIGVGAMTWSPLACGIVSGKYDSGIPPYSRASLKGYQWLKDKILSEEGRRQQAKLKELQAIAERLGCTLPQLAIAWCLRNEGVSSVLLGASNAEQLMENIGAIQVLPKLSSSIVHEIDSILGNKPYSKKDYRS

CC(=O)Nc1cccc(NC(=O)CSc2nn3c(=O)c(C)nnc3s2)c1
cell count [1]: 577
inhibition [1]: 5.2% (inactive)
inhibition of aggregation [2]: 9.9% (inactive)
nuclei count [2]: 97.9%
inhibition [3]: -0.3% (inactive)
nuclei count [3]: 95.8%
fluorescence slope [4]: -0.454 (inactive)
NADPH fluorescence slope [5]: -5.9e-05 (inactive)
slope [6]: 0.00534 (inactive)
inhibition [7]: 2.45% (inactive)
inhibition [8]: 20.4% (inactive)

CCCCn1c(SCC(=O)Nc2ccc(OC)cc2)nc2ccc(N3CCOCC3)cc2c1=O
cell count [1]: 508
inhibition [1]: -0.6% (inactive)
inhibition of aggregation [2]: 20.8% (inactive)
nuclei count [2]: 44.4%
inhibition [3]: -3.4% (inactive)
nuclei count [3]: 103%
fluorescence slope [4]: -0.407 (inactive)
NADPH fluorescence slope [5]: 6.3e-06 (inactive)
slope [6]: 0.00425 (inactive)
inhibition [7]: 11.2% (inactive)
inhibition [8]: 13.1% (inactive)

Cc1ccc(Cn2c(=O)c3ccccc3n3c(CCC(=O)O)nnc23)cc1
cell count [1]: 681
inhibition [1]: -13.4% (inactive)
inhibition of aggregation [2]: -2.1% (inactive)
nuclei count [2]: 90%
inhibition [3]: -55.9% (inactive)
nuclei count [3]: 116%
fluorescence slope [4]: -0.554 (inactive)
NADPH fluorescence slope [5]: 1.7e-05 (inactive)
slope [6]: 0.00669 (inactive)
inhibition [7]: 0.88% (inactive)
inhibition [8]: 12.6% (inactive)

CCOC(=O)c1sc(NC(=O)c2c(C)nn(Cc3ccccc3)c2C)cc1C
cell count [1]: 395
inhibition [1]: -7.8% (inactive)
inhibition of aggregation [2]: 42.3% (active)
nuclei count [2]: 60%
inhibition [3]: -20.6% (inactive)
nuclei count [3]: 106%
fluorescence slope [4]: -0.448 (inactive)
NADPH fluorescence slope [5]: -0.000126 (inactive)
slope [6]: 0.00542 (inactive)
inhibition [7]: -9.51% (inactive)
inhibition [8]: -3.87% (inactive)

CC(C)C(C(=O)Nc1ccc2c(c1)OCO2)N1C(=O)c2ccccc2C1=O (centres undefined)
cell count [1]: 696
inhibition [1]: -1% (inactive)
inhibition of aggregation [2]: 10.6% (inactive)
nuclei count [2]: 109%
inhibition [3]: 77.1% (active)
nuclei count [3]: 85%
fluorescence slope [4]: -0.411 (inactive)
NADPH fluorescence slope [5]: -8.9e-05 (inactive)
slope [6]: 0.00641 (inactive)
inhibition [7]: 14.6% (inactive)
inhibition [8]: 25.5% (inactive)

Cc1cc(C)nc(NS(=O)(=O)c2ccc(NC(=O)Cn3c(=O)oc4ccccc43)cc2)n1
cell count [1]: 490
inhibition [1]: 0.5% (inactive)
inhibition of aggregation [2]: 26% (inactive)
nuclei count [2]: 63.8%
inhibition [3]: -31.3% (inactive)
nuclei count [3]: 122%
fluorescence slope [4]: -0.577 (inactive)
NADPH fluorescence slope [5]: -4.3e-06 (inactive)
slope [6]: 0.00665 (inactive)
inhibition [7]: 9.3% (inactive)
inhibition [8]: 25.4% (inactive)

CN1CCc2c(sc3c2C(=O)NC(c2cccc(OC(=O)c4cccs4)c2)N3)C1 (centres undefined)
cell count [1]: 497
inhibition [1]: -2.5% (inactive)
inhibition of aggregation [2]: -4.1% (inactive)
nuclei count [2]: 101%
inhibition [3]: -21.9% (inactive)
nuclei count [3]: 108%
fluorescence slope [4]: -0.422 (inactive)
NADPH fluorescence slope [5]: -4.2e-05 (inactive)
slope [6]: 0.00392 (inactive)
inhibition [7]: -5.69% (inactive)
inhibition [8]: 10.3% (inactive)

O=C(CSc1nc2ccccc2o1)NC(=O)NCc1ccco1
cell count [1]: 342
inhibition [1]: -1.8% (inactive)
inhibition of aggregation [2]: -12.3% (inactive)
nuclei count [2]: 94.8%
inhibition [3]: -31.1% (inactive)
nuclei count [3]: 112%
fluorescence slope [4]: -0.333 (inactive)
NADPH fluorescence slope [5]: -3.3e-05 (inactive)
slope [6]: 0.00371 (inactive)
inhibition [7]: -2.31% (inactive)
inhibition [8]: 12.3% (inactive)

CC1=C(C(=O)Nc2ccccc2C)C(c2ccc(C)o2)N2C(=O)CSC2=N1 (centres undefined)
cell count [1]: 642
inhibition [1]: -16.7% (inactive)
inhibition of aggregation [2]: 0% (inactive)
nuclei count [2]: 106%
inhibition [3]: -5.9% (inactive)
nuclei count [3]: 95.6%
fluorescence slope [4]: -0.44 (inactive)
NADPH fluorescence slope [5]: -1.8e-05 (inactive)
slope [6]: 0.00436 (inactive)
inhibition [7]: 16.5% (inactive)
inhibition [8]: 21.5% (inactive)

O=S(=O)(c1ccc2c(c1)OCCO2)N1CCC(n2nnc3cc(F)ccc32)CC1
cell count [1]: 577
inhibition [1]: -9.9% (inactive)
inhibition of aggregation [2]: 1.5% (inactive)
nuclei count [2]: 78%
inhibition [3]: -24.6% (inactive)
nuclei count [3]: 103%
fluorescence slope [4]: -0.5 (inactive)
NADPH fluorescence slope [5]: -3e-05 (inactive)
slope [6]: 0.00521 (inactive)
inhibition [7]: 17.3% (inactive)
inhibition [8]: 17.7% (inactive)

O=C(Cn1cnc2ccccc2c1=O)NCCC(=O)N1CCN(Cc2ccccc2)CC1
cell count [1]: 451
inhibition [1]: -3.8% (inactive)
inhibition of aggregation [2]: 31.1% (inactive)
nuclei count [2]: 80.5%
inhibition [3]: -0.7% (inactive)
nuclei count [3]: 112%
fluorescence slope [4]: -0.416 (inactive)
NADPH fluorescence slope [5]: -9.6e-05 (inactive)
slope [6]: 0.00528 (inactive)
inhibition [7]: 12.1% (inactive)
inhibition [8]: 24.7% (inactive)

CC(C)COc1ccc(C(=O)OCCN2CCOCC2)cc1
cell count [1]: 211
inhibition [1]: 2.3% (inactive)
inhibition of aggregation [2]: -8.6% (inactive)
nuclei count [2]: 108%
inhibition [3]: -18.5% (inactive)
nuclei count [3]: 116%
fluorescence slope [4]: -0.636 (inactive)
NADPH fluorescence slope [5]: 1.1e-05 (inactive)
slope [6]: 0.00666 (inactive)
inhibition [7]: -17.8% (inactive)
inhibition [8]: -15% (inactive)

CCc1ccc(C2CC(c3cccc(OC)c3)n3nc(N)nc3N2)cc1 (centres undefined)
cell count [1]: 528
inhibition [1]: 7.5% (inactive)
inhibition of aggregation [2]: 3.7% (inactive)
nuclei count [2]: 111%
inhibition [3]: -40.1% (inactive)
nuclei count [3]: 104%
fluorescence slope [4]: -0.599 (inactive)
NADPH fluorescence slope [5]: -4e-05 (inactive)
slope [6]: 0.00641 (inactive)
inhibition [7]: 11.5% (inactive)
inhibition [8]: 25.7% (inactive)

CC(=O)c1ccc(OCC(O)CN2CCN(Cc3ccc4c(c3)OCO4)CC2)cc1 (centres undefined)
cell count [1]: 522
inhibition [1]: 4.5% (inactive)
inhibition of aggregation [2]: -3.8% (inactive)
nuclei count [2]: 87.9%
inhibition [3]: -33.9% (inactive)
nuclei count [3]: 108%
fluorescence slope [4]: -0.536 (inactive)
NADPH fluorescence slope [5]: -4.2e-05 (inactive)
slope [6]: 0.0062 (inactive)
inhibition [7]: 11.6% (inactive)
inhibition [8]: 40.6% (inactive)
